Out of some 320,000 compounds screened, about 9,100 (2.8%) were called active. Roughly 3% stayed inconclusive and do not appear here. The list comes from a sample in which actives are over-represented; it also holds similar structures and randomly drawn compounds. A number with no mark means an inactive call. The call rests on the fitted dose curve; in most records, active means well fitted activation curve with a large enough effect; inconclusive means small, poorly fitted or top-dose-only effect; inactive means no such curve, though single readings can be large or run the other way.
experiment: qHTS Assay for Rab9 Promoter Activators; conditions: Huh7 Rab9 promoter-luciferase reporter, luminescence, 24 h; series mostly up to 9.22 µM; activation, negative = inhibition: at the top concentration; further: nearly all actives have a fitted effect of over 60% in size; on activation, negative = inhibition: % of control where 0% means no effect
Procedure, shortened: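 Huh7 cells stably carrying a Rab9 promoter-luciferase reporter, 1500 cells per well in OP-MEM I with 10% FBS, treated with compound 24 hours at 37C. Luciferase activity read by luminescence after 10 minutes with Amplite reagent.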
Potency means the concentration at half of the fitted maximal effect.

Row | Compound | activation, negative = inhibition | Potency
1 | O=C(CSc1nnc(COc2ccc(Cl)cc2)n1Cc1ccco1)N1CCNC1=O | -0.0536% | 
2 | Cc1cc(C)c2nc(SCC(=O)N(C)C3CCS(=O)(=O)C3)cc(C)c2c1 (centres undefined) | -3.36% | 
3 | CC(Sc1ncnc2c1cnn2-c1ccccc1)C(=O)Nc1ccc(N2CCOCC2)cc1 (centres undefined) | 0.146% | 
4 | O=C(N/N=C/c1c[nH]c2ccccc12)c1cc2ccccc2o1 | -3.56% | 
5 | CC(=O)c1sc(N/N=C\c2ccc(C)cc2)nc1C |  | 2000 nM (active)
6 | CS(=O)(=O)c1ccc2nc(NC(=O)c3ccc(Cl)nc3)sc2c1 | 10.6% | 
7 | COc1cc(OC)cc(C(=O)NCC(=O)OCc2csc(-c3ccccc3)n2)c1 | -5.11% | 
8 | N#Cc1c(NC(=O)CCCl)sc2c1CCCCC2 | 0.735% | 
9 | Cc1nc2ccc(NC(=O)C(F)(F)F)cc2o1 | 1.46% | 
10 | Cc1c([N+](=O)[O-])c(N)nn1C | -0.146% | 
11 | c1ccc(-n2nc3ccccc3n2)cc1 | -3.95% | 
12 | CCOc1ccc(NS(=O)(=O)c2ccc(Cl)c(C(=O)N(C)Cc3cccnc3)c2)cc1 | -4.89% | 
13 | COC(=O)c1sc(NC(=O)COC(=O)C2CCC2)c(C(=O)OC)c1C | 1.11% | 
14 | CCc1ccc2oc(-c3ccc(N)cc3)nc2c1 |  | 501 nM (active)
15 | COc1ccc(Cc2nc3ccc(C(=O)N4CCC(N(C)C)C4)cc3o2)cc1 (centres undefined) | 1.21% | 
16 | COc1ccccc1C(=O)NCCC(=O)N(C)Cc1cccnc1 | -4.93% | 
17 | COc1ccc(C(=O)Nc2ccccc2C(=O)N/N=C/c2ccc(O)c(OC)c2)cc1 | -0.509% | 
18 | COc1ccc2c3c(c(=O)oc2c1)C1O[C@](CCCCN2C(=O)c4ccccc4C2=O)(Cc2c1ccc1ccccc21)O3 | -1.17% [at 1.84 µM] | 
19 | O=C(CN(c1cc(C(F)(F)F)ccc1Cl)S(=O)(=O)c1ccccc1)NCc1cccnc1 | 0.849% | 
20 | COc1ccc(-c2noc(-c3ccc(C)cc3)n2)cc1 |  | 2000 nM (active)
21 | COC(=O)c1ccc(COC(=O)CNC(=O)c2cccc(OC)c2)o1 | -1.88% | 
22 | CCOc1cc(CNCc2ccccn2)ccc1OCC(=O)NC(C)(C)C | -0.141% | 
23 | COc1ccc(Oc2c(Cl)cnn(-c3ccccc3)c2=O)cc1 | -8.14% | 
24 | O=C(CN1CCCCC1)Nc1ccccc1C(=O)NC1CC1 | -5.28% | 
25 | O=C(CNC(=O)c1ccccc1Br)NNC(=O)c1cccs1 | -0.728% | 
26 | COc1ccc(Cc2nc3ccc(C(=O)NCC4CCOCC4)cc3o2)cc1OC | 24.7% | 

Row | Compound | activation, negative = inhibition | Potency
27 | COCc1nnc(NC(=O)c2ccc3c(c2)OCO3)s1 |  | 2820 nM (active)
28 | OC(COc1ccc(F)cc1Cl)CN1CCc2ccccc2C1 (centres undefined) | 2.79% | 
29 | CCC(C(=O)N1CCN(S(=O)(=O)c2sc(C(=O)O)c(C)c2C(=O)O)CC1)c1ccccc1 (centres undefined) | -2.11% | 
30 | NC(=O)c1sc2nc3c(c(-c4ccccc4)c2c1N)CCC3 | -1.61% | 
31 | Cc1ccc(NC(=O)CNCc2ccccn2)cc1S(=O)(=O)N(C)C | 19.9% | 
32 | Cc1cc(O)c(NC(=O)c2ccc(C)c([N+](=O)[O-])c2)cc1C |  | 2820 nM (active)
33 | O=C(CN1CCC(O)(c2cccc(C(F)(F)F)c2)CC1)NCCc1ccccc1 | -1.32% | 
34 | Cc1noc(C)c1CCC(=O)N1CCCC(CO)(Cc2ccccc2)C1 (centres undefined) |  | 3550 nM (active)
35 | Cc1cc(C)nc(Nc2ncn[nH]2)n1 | -0.93% | 
36 | CC(OC(=O)c1ccccc1NCCO)C(=O)Nc1ccnn1C(C)C (centres undefined) | 4.57% | 
37 | Cc1nc(N2CCCCC2)sc1C=O | -3.8% | 
38 | O=C(Nc1nnc(C2CC2)s1)c1cc(Cl)sc1Cl | 16% | 
39 | O=C(NCCOc1ccccc1Cl)C(=O)Nc1ccccc1 | 13% | 
40 | O=C(Nc1ccc2oc(-c3ccccc3F)nc2c1)c1ccco1 |  | 1000 nM (active)
41 | COc1ccc(Cn2c(=S)[nH]c3cc(C(=O)N4CCCCC4)ccc3c2=O)cc1 | 1.59% | 
42 | O=C(NC(=S)Nc1ccc(Cl)cc1Cl)C1CC1 |  | 2820 nM (active)
43 | COc1ccc(S(=O)(=O)N(C)C)cc1NC(=O)CSc1ncccn1 | 0.741% | 
44 | CN(C)C(=O)COC(=O)c1cccc(S(=O)(=O)N2CC3(C)CC2CC(C)(C)C3)c1 (centres undefined) | -3.32% | 
45 | O=c1[nH]c2cccnc2n(CCNc2ncc(C(F)(F)F)cc2Cl)c1=O | -2.72% | 
46 | FC(F)(F)c1cnc(Oc2ccccc2-c2nnc(-c3ccc(Cl)cc3)o2)c(Cl)c1 | -2.35% | 
47 | Cc1cc(C(=O)COC(=O)CCCN2C(=O)c3ccccc3C2=O)c(C)n1C | -6.04% | 
48 | O=C(COC(=O)Cc1ccccc1F)NCCc1ccccc1 | 0.179% | 
49 | Cn1c(SCC(=O)Nc2nccs2)nnc1-c1cccnc1 | -2.59% | 
50 | COc1cccc(-c2nc(CS(=O)CC(=O)NCc3ccc(F)cc3)c(C)o2)c1 (centres undefined) | -0.564% | 
51 | COc1ccc(C2=Nc3cc(C)ccc3OC2)cc1 |  | 562 nM (active)
52 | CSc1ncccc1C(=O)Nc1ccc2c(c1)OCO2 | -1.7% | 

Row | Compound | activation, negative = inhibition | Potency
53 | CCN1C(=S)N[C@@H](c2cccc(C(F)(F)F)c2)C(C(=O)OC)=C1C | -0.0689% | 
54 | NC(=O)COC(=O)/C=C/c1ccc2ccccc2n1 | 1.99% | 
55 | COc1ccc(-c2cc(C(=O)NCCCN3CCOCC3)no2)cc1 | -0.694% | 
56 | CCCCNC(=O)Cn1nc(C)c(S(=O)(=O)N2CCOCC2)c1C | -1.92% | 
57 | CC(=O)Nc1cccc(C(=O)OCC(=O)Nc2nnc(-c3ccccc3)o2)c1 | -1.13% | 
58 | O=C(CCc1ccccc1Cl)Nc1ccc(S(=O)(=O)Nc2nccs2)cc1 | -4.37% | 
59 | COC(=O)c1ccc(/C=N/NC(=O)C(=O)N2CCCCCC2)cc1 | -7.08% | 
60 | CC1CCc2sc(C(=O)NCC(c3ccco3)N3CCCCC3)cc2C1 (centres undefined) | -7.28% | 
61 | O=C(Cc1ccc(F)cc1)N/N=C/c1ccc2c(c1)OCO2 |  | 2820 nM (active)
62 | CC1CCN(c2ccc(-c3ccc(NC(=O)c4ccco4)cc3)nn2)CC1 |  | 3550 nM (active)
63 | O=C(NNC(=O)C1CCC1)c1ccccc1 | 0.349% | 
64 | O=C(O)CSc1ccc(S(=O)(=O)N2CCCC2)cn1 | 9.49% | 
65 | CCN(CC(=O)Nc1ccc(OC)cc1)C(=O)CSCc1ccc(C)cc1 | -5.85% | 
66 | COc1ccc(C(=O)O/N=C(\N)c2ccccn2)cc1[N+](=O)[O-] |  | 4470 nM (active)
67 | O=c1c(Cl)c(NC2CC2)cnn1-c1ccccc1 | 12.3% | 
68 | FC(F)(F)Oc1ccc(-c2cn3cccnc3n2)cc1 |  | 2510 nM (active)
69 | Nc1c(C(=O)c2cccs2)sc2nsc(SCCN3CCCCC3)c12 |  | 2510 nM (active)
70 | Cc1ccc(C(=O)/C=C/Nc2ccc(S(=O)(=O)Nc3onc(C)c3C)cc2)cc1 | 2.91% | 
71 | COc1ccc(C(=O)NCC(=O)N/N=C/c2cccnc2)cc1 | -4.87% | 
72 | CN1CCN(c2ccc(NC(=O)c3ccccc3)cc2)CC1 |  | 1580 nM (active)
73 | O=C(Nc1cc(Cl)ccc1N1CCOCC1)c1ccc(N2CCCC2=O)cc1 | 0.25% | 
74 | CCOc1ccc(C(=O)CCC(=O)NC2=NCCS2)cc1 | 0.981% | 
75 | O=C1CCC(=O)N(c2ccccc2)N1 | -7.48% | 
76 | COc1ccc(C(=O)NCc2ccc(C)cc2)cc1S(=O)(=O)N1CCCC1 | 13% | 
77 | CC(C)(C)c1ccc(S(=O)(=O)N2CCN(C(=O)c3ccc4c(c3)C(=O)N(Cc3ccncc3)C4=O)CC2)cc1 | 0.095% | 
78 | CCOc1ccc(S(=O)(=O)N2CCC(C(=O)NCC(=O)Nc3cccc(Cl)c3C)CC2)cc1 | -3.69% | 

Row | Compound | activation, negative = inhibition | Potency
79 | O=C(Nc1cc2ccccc2oc1=O)C1CCCCC1 |  | 562 nM (active)
80 | COc1ccc(CNC(=O)COC(=O)CCS(=O)(=O)c2ccc(C)cc2)cc1OC | -2.72% | 
81 | Cc1cccc(-n2ncc3c(N4CCc5ccccc54)ncnc32)c1 |  | 2000 nM (active)
82 | OCCCN1c2ccccc2Nc2nnc(-c3ccccc3)cc21 |  | 2000 nM (active)
83 | COc1ccc(S(=O)(=O)N2CCC(C(=O)OCC(=O)c3ccccc3)CC2)cc1[N+](=O)[O-] | -4.69% | 
84 | COc1ccc(C(=O)N2CCN(c3ccc(C(C)=O)cc3F)CC2)cc1S(=O)(=O)NC1CC1 | -4.32% | 
85 | O=C(O)c1ccccc1C(=O)Nc1nc(-c2ccccc2)cs1 | 2.84% | 
86 | O=C(c1ccncc1)N1CCN(c2ccc3ccccc3n2)CC1 | -12.5% | 
87 | COc1ccc(C)cc1NC(=O)c1ccc(-c2ccc(C(C)=O)cc2)o1 | -1.54% | 
88 | O=C(N/N=C/c1ccc([N+](=O)[O-])cc1)C(=O)N1CCCC1 | -0.644% | 
89 | CCN(CC(=O)Nc1ccc(OC)cc1)C(=O)c1ccc(Cl)c(S(=O)(=O)N2CCCC2)c1 | -1.06% | 
90 | O=C(c1cc(COc2c(F)cccc2F)on1)N1CCSCC1 |  | 3160 nM (active)
91 | N#Cc1c(NC(=O)C2CC(Cl)=CCC2C(=O)O)sc2c1CCCCC2 (centres undefined) | 0.959% | 
92 | Cc1ccc(-c2noc(C3CCCN(C(=O)c4cccc(Cl)c4)C3)n2)o1 (centres undefined) |  | 3550 nM (active)
93 | O=C(Nc1cccc(Cl)c1N1CCOCC1)c1ccc2c(c1)OCCO2 | -2.62% | 
94 | COCCN1CCN(C(=O)c2cc(COc3ccc(F)cc3Cl)on2)CC1 | 4.22% | 
95 | O=C(Nc1ccc(S(=O)(=O)N2CCCC2)cc1Cl)C1=COCCO1 | 2.73% | 
96 | Cc1ccc2sc(NNC(=O)c3ccc4c(c3)OCCO4)nc2c1C | -6.32% | 
97 | CC(c1ccccn1)N(C)C(=O)c1ccc2nc(Cc3cccc(Cl)c3)oc2c1 (centres undefined) |  | 3980 nM (active)
98 | COc1cccc(-c2nnc(SCCOc3ccc4c(C)cc(=O)oc4c3)o2)c1 | 0.56% | 
99 | Brc1ccc(-c2csc(N/N=C/c3ccc4c(c3)OCO4)n2)cc1 | -5.19% | 
100 | O=C(Nc1ccccc1)Nc1nc2ccccc2s1 |  | 1120 nM (active)
101 | CN1CCN(c2ccc(NC(=O)c3ccc4c(c3)[nH]c(=O)n4Cc3ccc(F)cc3)cc2)CC1 | -10.7% | 
102 | O=C(O)c1ccc(N/N=C/c2cn(-c3ccccc3)nc2-c2cccs2)cc1 |  | 447 nM (active)
103 | O=C1CC[C@H](O)CCN1[C@H](CSc1ccc(Br)cc1)Cc1ccccc1 | -7.37% | 
104 | Cc1csc(NC(=O)C2=COCCO2)n1 |  | 3550 nM (active)

Reference: PubChem BioAssay AID485297 (National Center for Advancing Translational Sciences (NCATS), 2010)
